log2 fold change data for 33 targets are collected here from the supplement of paper PMC10849652.

About 8,800 targets were measured; listed, in parts, are those with a hit and a random draw of the rest. About 0.5% of all pairs of compound and target were hits. Values without a mark were called inactive.

Sequence of UniProt Q8N196 (Q8N196 whole entry, looked up): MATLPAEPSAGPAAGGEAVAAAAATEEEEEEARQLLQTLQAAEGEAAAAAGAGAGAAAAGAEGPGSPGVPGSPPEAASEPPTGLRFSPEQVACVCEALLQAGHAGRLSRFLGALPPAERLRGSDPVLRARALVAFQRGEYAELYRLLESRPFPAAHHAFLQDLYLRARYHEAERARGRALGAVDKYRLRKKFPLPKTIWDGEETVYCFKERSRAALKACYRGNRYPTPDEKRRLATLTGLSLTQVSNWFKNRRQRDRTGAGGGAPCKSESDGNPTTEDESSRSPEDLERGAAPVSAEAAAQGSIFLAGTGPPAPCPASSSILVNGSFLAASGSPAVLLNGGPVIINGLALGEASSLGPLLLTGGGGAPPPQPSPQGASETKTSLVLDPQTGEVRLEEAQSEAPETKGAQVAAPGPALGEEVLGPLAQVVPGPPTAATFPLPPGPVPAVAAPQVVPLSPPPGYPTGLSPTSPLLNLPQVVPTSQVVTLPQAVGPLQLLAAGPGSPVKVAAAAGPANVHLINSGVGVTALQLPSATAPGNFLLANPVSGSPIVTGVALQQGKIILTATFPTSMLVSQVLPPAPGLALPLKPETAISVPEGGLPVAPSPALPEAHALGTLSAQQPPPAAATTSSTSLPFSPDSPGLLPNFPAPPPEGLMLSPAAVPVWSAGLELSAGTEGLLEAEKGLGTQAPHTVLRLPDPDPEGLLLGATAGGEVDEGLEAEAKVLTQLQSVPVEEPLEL
Sequence of UniProt Q9BWW4 (Q9BWW4 whole entry, looked up): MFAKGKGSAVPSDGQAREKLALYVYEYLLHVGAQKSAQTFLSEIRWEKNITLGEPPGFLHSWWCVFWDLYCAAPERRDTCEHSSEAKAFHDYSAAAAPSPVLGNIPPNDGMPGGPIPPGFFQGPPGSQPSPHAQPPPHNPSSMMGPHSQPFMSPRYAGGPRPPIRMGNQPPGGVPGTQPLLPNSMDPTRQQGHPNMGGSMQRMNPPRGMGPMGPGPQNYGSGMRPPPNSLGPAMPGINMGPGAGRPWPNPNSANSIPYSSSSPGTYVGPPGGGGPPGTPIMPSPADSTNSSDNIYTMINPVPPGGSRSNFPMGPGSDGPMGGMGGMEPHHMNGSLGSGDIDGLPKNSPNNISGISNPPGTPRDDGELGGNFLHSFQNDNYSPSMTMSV
Sequence of UniProt Q9HBM1 (Q9HBM1 whole entry, looked up): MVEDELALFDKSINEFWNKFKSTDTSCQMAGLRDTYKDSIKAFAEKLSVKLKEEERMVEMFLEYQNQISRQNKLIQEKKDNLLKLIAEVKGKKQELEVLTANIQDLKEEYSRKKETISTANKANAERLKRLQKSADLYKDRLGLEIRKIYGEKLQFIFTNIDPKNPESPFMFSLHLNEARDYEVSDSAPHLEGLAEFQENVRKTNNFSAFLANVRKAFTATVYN
Sequence of UniProt Q13188 (Q13188 whole entry, looked up): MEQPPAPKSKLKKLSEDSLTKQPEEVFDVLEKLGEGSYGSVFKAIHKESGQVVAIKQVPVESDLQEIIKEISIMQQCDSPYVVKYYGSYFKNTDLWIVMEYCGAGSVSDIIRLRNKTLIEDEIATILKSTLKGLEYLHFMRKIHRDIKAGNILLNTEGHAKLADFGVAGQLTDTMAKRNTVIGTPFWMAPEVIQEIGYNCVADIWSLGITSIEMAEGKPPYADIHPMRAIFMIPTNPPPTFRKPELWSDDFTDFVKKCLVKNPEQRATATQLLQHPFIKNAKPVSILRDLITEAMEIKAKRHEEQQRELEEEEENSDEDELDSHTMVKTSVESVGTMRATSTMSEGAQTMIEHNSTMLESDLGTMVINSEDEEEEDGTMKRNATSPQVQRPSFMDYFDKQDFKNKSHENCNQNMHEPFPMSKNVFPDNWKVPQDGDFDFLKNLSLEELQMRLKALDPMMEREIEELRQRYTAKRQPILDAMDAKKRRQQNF
Sequence of UniProt Q15022 (Q15022 whole entry, looked up): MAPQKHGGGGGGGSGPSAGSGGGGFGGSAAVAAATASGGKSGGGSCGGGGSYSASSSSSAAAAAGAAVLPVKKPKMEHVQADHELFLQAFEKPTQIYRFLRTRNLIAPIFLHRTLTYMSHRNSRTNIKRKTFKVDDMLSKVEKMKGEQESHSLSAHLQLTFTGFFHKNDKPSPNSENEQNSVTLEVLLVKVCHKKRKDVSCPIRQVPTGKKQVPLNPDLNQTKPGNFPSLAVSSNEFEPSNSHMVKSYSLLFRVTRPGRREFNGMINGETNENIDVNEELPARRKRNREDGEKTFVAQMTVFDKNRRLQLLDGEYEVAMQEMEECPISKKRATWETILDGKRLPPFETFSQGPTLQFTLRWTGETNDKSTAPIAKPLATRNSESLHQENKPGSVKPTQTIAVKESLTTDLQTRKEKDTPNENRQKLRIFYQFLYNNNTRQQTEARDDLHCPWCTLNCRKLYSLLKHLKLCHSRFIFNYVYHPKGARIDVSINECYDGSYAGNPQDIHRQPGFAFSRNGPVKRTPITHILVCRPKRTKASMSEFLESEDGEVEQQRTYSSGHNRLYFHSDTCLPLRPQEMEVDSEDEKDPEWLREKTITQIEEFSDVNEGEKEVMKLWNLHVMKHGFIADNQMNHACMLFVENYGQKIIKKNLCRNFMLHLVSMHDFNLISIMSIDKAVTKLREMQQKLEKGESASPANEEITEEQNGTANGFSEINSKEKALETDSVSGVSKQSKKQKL
Sequence of UniProt Q13395 (Q13395 whole entry, looked up): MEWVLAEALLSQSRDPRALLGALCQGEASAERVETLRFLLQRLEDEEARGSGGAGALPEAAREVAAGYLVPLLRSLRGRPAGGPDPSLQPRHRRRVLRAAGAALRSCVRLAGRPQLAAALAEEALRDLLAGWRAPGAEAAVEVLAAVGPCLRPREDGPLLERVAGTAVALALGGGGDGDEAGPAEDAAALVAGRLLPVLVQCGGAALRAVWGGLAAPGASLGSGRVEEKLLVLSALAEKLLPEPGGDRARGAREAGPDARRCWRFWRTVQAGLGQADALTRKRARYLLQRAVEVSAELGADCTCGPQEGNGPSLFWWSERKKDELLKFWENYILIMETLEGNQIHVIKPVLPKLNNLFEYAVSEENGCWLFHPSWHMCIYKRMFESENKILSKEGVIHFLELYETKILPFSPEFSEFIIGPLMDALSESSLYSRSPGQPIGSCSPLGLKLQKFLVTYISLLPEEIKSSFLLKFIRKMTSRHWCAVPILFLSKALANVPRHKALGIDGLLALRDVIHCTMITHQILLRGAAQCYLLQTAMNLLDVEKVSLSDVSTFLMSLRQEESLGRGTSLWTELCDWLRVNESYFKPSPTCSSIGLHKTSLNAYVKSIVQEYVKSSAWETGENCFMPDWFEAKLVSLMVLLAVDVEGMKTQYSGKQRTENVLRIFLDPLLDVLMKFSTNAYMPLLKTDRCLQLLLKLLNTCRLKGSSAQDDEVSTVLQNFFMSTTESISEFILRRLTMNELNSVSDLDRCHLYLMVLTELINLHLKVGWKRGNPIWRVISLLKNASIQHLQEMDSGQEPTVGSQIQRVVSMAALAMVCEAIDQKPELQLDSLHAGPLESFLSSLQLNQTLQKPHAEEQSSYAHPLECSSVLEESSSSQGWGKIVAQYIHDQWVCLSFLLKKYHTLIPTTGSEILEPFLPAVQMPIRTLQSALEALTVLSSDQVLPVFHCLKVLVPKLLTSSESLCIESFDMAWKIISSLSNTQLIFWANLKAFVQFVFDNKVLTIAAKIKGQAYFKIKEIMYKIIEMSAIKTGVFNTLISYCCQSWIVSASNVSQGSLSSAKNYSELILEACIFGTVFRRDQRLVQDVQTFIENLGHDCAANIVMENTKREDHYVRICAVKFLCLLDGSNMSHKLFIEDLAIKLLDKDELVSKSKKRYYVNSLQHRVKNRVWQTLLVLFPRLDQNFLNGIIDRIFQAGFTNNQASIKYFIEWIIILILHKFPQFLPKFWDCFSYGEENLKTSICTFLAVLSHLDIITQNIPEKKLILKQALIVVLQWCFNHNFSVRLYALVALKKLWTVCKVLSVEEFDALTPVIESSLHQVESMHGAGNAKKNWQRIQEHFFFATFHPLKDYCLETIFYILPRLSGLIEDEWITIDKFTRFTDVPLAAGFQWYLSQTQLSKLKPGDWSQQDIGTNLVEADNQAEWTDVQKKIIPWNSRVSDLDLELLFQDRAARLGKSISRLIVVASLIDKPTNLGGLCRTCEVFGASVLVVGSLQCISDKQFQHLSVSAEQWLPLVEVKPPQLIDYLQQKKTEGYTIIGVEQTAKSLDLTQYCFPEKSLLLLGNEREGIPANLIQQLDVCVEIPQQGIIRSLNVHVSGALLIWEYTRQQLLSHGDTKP
Sequence of UniProt O95149 (O95149 whole entry, looked up): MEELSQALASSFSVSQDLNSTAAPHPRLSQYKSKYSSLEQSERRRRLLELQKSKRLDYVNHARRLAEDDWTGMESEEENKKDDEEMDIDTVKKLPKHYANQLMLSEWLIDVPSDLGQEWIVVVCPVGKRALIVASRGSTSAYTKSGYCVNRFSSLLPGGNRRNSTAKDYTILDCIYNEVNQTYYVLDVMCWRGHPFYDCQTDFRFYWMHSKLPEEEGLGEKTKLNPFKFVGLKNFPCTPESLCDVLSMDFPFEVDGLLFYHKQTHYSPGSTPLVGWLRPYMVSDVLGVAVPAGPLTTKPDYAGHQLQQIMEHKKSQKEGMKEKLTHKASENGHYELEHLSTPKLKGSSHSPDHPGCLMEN
Sequence of UniProt Q8N1S5 (Q8N1S5 whole entry, looked up): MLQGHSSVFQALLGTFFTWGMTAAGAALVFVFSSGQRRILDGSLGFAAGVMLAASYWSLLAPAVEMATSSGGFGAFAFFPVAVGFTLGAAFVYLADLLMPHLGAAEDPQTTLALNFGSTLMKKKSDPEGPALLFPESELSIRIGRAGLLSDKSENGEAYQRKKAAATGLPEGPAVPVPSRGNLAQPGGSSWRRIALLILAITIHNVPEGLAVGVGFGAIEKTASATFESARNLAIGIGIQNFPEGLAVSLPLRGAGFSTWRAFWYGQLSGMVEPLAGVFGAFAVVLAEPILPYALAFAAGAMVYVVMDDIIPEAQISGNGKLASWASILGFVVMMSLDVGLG
Sequence of UniProt B2RUZ4 (B2RUZ4 whole entry, looked up): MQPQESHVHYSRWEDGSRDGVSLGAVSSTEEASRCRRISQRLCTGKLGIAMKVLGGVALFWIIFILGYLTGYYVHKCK

Compound in the first assay: CC(C)(O)CC(=O)NCCn1ccc2ncnc(Nc3ccc(Oc4cccc(C(F)(F)F)c4)c(Cl)c3)c21
The experiment in a line: log2 fold change, soluble protein after heating vs DMSO (PISA); higher = thermal stabilisation; K562 lysate, 10 uM; active = over 0.2 and 3.5 SD of the protein, either way, in both replicates (recomputed). Put shortly:
(§1)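 Thermal stability, expressed as log-two fold change relative to solvent controls, is given from duplicates. Crude K562 extract in PBS pH 7.4 with 1 mM MgCl2, at 1 mg/mL protein, was treated with 10 μM compound for 30 min and heated in aliquots for 3 min across 48°C-58°C. After pooling, adjustment to 0.5% NP-40 at 4°C and centrifugation at 21,000xg for 90 min, supernatant protein was measured by TMTpro 16plex LC-MS/MS with channel sums equalised.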
Regarding SORBS3 (UniProt O60504), the log2 fold change is -0.113.

Take SF3B6 (UniProt Q9Y3B4): the log2 fold change is -0.017.

For the target TAF1B (UniProt Q53T94), the log2 fold change was -0.112.

In the case of SH3GL1 (UniProt Q99961), the log2 fold change is 0.006.

For SLC25A38 (UniProt Q96DW6), the log2 fold change is -0.003.

As for SLC30A6 isoform 2 (UniProt Q6NXT4), the log2 fold change is -0.016.

Turning to SMYD3 (UniProt Q9H7B4), the log2 fold change is -0.012.

For the target SIX5 (UniProt Q8N196), the log2 fold change was -0.046.

On to SSBP3 (UniProt Q9BWW4), for which the log2 fold change was -0.038.

Regarding SNRPD2 (UniProt P62316), the log2 fold change is -0.041.

On to SNUPN (UniProt O95149), for which the log2 fold change is -0.068.

Regarding SLC39A11 (UniProt Q8N1S5), the log2 fold change is -0.042.

Turning to STN1 (UniProt Q9H668), the log2 fold change was -0.071.

For the target SRSF9 (UniProt Q13242), the log2 fold change was -0.031.

Consider SMIM12 (UniProt Q96EX1), for which the log2 fold change is -0.049.

On to SZT2 (UniProt Q5T011), for which the log2 fold change was -0.07.

For STMN3 (UniProt Q9NZ72), the log2 fold change is 0.025.

With SLC25A44 (UniProt Q96H78), the log2 fold change is -0.322.

As to SYNE2 isoform 2 (UniProt Q8WXH0), the log2 fold change is -0.076.

For the target STK3 isoform 2 (UniProt Q13188), the log2 fold change was 0.037.

For the target SPPL2A (UniProt Q8TCT8), the log2 fold change was -0.219.

Take SURF2 (UniProt Q15527): the log2 fold change was -0.038.

SPC25 (UniProt Q9HBM1): the log2 fold change was 0.015.

Consider SH3BP2 isoform 4 (UniProt P78314), for which the log2 fold change was 0.137.

For the target SMC1B isoform 3 (UniProt Q8NDV3), the log2 fold change was -0.029.

For the target TARBP1 (UniProt Q13395), the log2 fold change was 0.03.

Turning to SSX5 isoform 2 (UniProt O60225), the log2 fold change is 0.032.

As to SRRT (UniProt Q9BXP5), the log2 fold change was 0.006.

As to SMIM1 (UniProt B2RUZ4), the log2 fold change is 0.036.

Consider SOX5 (UniProt P35711), for which the log2 fold change is 0.02.

Consider SYK (UniProt P43405), for which the log2 fold change is -0.103.

As to SUZ12 (UniProt Q15022), the log2 fold change is -0.036.

Turning to SRGN (UniProt P10124), the log2 fold change is -0.159.

Compound in another assay: CC(C)C1=C2N=C(C=C(N2N=C1)NCC3=CC=CC=C3)NCCCCCCN
The assay is described as above. Put shortly: as §1
As to SORBS3 (UniProt O60504), the log2 fold change is -0.035.

For the target SF3B6 (UniProt Q9Y3B4), the log2 fold change was -0.002.

As to SH3GL1 (UniProt Q99961), the log2 fold change is -0.015.

As for SLC25A38 (UniProt Q96DW6), the log2 fold change is -0.114.

For SLC30A6 isoform 2 (UniProt Q6NXT4), the log2 fold change was -0.023.

On to SMYD3 (UniProt Q9H7B4), for which the log2 fold change was 0.034.

SIX5 (UniProt Q8N196): the log2 fold change was -0.042.

As for SSBP3 (UniProt Q9BWW4), the log2 fold change is -0.02.

For the target SNRPD2 (UniProt P62316), the log2 fold change was 0.007.

Consider SNUPN (UniProt O95149), for which the log2 fold change was -0.116.

Regarding SLC39A11 (UniProt Q8N1S5), the log2 fold change was -0.023.

On to STN1 (UniProt Q9H668), for which the log2 fold change is -0.056.

Take SRSF9 (UniProt Q13242): the log2 fold change is -0.031.

For SMIM12 (UniProt Q96EX1), the log2 fold change is -0.024.

Turning to SZT2 (UniProt Q5T011), the log2 fold change is -0.135.

As to STMN3 (UniProt Q9NZ72), the log2 fold change is -0.089.

As for SLC25A44 (UniProt Q96H78), the log2 fold change was -0.031.

As to SYNE2 isoform 2 (UniProt Q8WXH0), the log2 fold change was -0.106.

As to STK3 isoform 2 (UniProt Q13188), the log2 fold change was 0.026.

Take SPPL2A (UniProt Q8TCT8): the log2 fold change is 0.004.

SPC25 (UniProt Q9HBM1): the log2 fold change was -0.002.

SH3BP2 isoform 4 (UniProt P78314): the log2 fold change is -0.004.

Consider SMC1B isoform 3 (UniProt Q8NDV3), for which the log2 fold change was 0.001.

Take TARBP1 (UniProt Q13395): the log2 fold change was -0.051.

For the target SSX5 isoform 2 (UniProt O60225), the log2 fold change is -0.261.

On to SRRT (UniProt Q9BXP5), for which the log2 fold change is -0.01.

Take SMIM1 (UniProt B2RUZ4): the log2 fold change was 0.081.

SOX5 (UniProt P35711): the log2 fold change is 0.091.

As to SYK (UniProt P43405), the log2 fold change is 0.051.

For SUZ12 (UniProt Q15022), the log2 fold change was 0.007.

Take SRGN (UniProt P10124): the log2 fold change was -0.018.

Compound in a further assay: CC1=C(C(CC(=O)N1)C2=CC=C(C=C2)C(F)(F)F)C(=O)NC3=C(C=C4C(=C3)C=NN4)F
Described as above. Put shortly: as §1
With SF3B6 (UniProt Q9Y3B4), the log2 fold change was 0.043.

Consider TAF1B (UniProt Q53T94), for which the log2 fold change is 0.419.

For SH3GL1 (UniProt Q99961), the log2 fold change is -0.03.

As for SLC25A38 (UniProt Q96DW6), the log2 fold change is -0.153.

SLC30A6 isoform 2 (UniProt Q6NXT4): the log2 fold change is 0.047.

In the case of SMYD3 (UniProt Q9H7B4), the log2 fold change was -0.037.

Regarding SIX5 (UniProt Q8N196), the log2 fold change is -0.061.

Take SSBP3 (UniProt Q9BWW4): the log2 fold change is -0.021.

Consider SNRPD2 (UniProt P62316), for which the log2 fold change is -0.011.

For SNUPN (UniProt O95149), the log2 fold change is -0.065.

Consider SLC39A11 (UniProt Q8N1S5), for which the log2 fold change was 0.051.

On to STN1 (UniProt Q9H668), for which the log2 fold change is 0.106.

On to SRSF9 (UniProt Q13242), for which the log2 fold change was -0.019.

With SMIM12 (UniProt Q96EX1), the log2 fold change was -0.008.

Take SZT2 (UniProt Q5T011): the log2 fold change was 0.076.

Take STMN3 (UniProt Q9NZ72): the log2 fold change was -0.003.

Turning to SYNE2 isoform 2 (UniProt Q8WXH0), the log2 fold change was -0.153.

On to STK3 isoform 2 (UniProt Q13188), for which the log2 fold change was -0.005.

With SURF2 (UniProt Q15527), the log2 fold change is 0.103.

Take SPC25 (UniProt Q9HBM1): the log2 fold change was -0.032.

As to SMC1B isoform 3 (UniProt Q8NDV3), the log2 fold change was -0.012.

On to TARBP1 (UniProt Q13395), for which the log2 fold change is -0.027.

SSX5 isoform 2 (UniProt O60225): the log2 fold change is -0.089.

For the target SRRT (UniProt Q9BXP5), the log2 fold change is -0.024.

SMIM1 (UniProt B2RUZ4): the log2 fold change is -0.132.

Regarding SYK (UniProt P43405), the log2 fold change is -0.055.

Turning to SUZ12 (UniProt Q15022), the log2 fold change is -0.023.
